Data from PubChem BioAssay (Tox21).
Records with an inconclusive call do not appear. Where a call stands in place of a potency, no number is given. The source made the active and inactive calls. The call rests on the fitted dose curve; in most records, active means well fitted inhibition curve with a large enough effect in the repeat runs; inconclusive means weak or mixed curves; inactive means no such curve, though single readings can be large or run the other way.

The compounds below were run against Cytochrome P450 3A4 (Homo sapiens) (UniProt P08684) (assay: Cytochrome P450 Family 3 Subfamily A Member 4 (CYP3A4) small molecule antagonists: luciferase reporter qHTS assay (AID 1671201; further: nearly all actives have a fitted effect of over 50% in size)). Details: P450-Glo CYP3A4 enzyme, luciferin luminescence, 1 h; series mostly up to 115 µM.
Chain of Cytochrome P450 3A4 (Homo sapiens) (P08684 whole entry, looked up): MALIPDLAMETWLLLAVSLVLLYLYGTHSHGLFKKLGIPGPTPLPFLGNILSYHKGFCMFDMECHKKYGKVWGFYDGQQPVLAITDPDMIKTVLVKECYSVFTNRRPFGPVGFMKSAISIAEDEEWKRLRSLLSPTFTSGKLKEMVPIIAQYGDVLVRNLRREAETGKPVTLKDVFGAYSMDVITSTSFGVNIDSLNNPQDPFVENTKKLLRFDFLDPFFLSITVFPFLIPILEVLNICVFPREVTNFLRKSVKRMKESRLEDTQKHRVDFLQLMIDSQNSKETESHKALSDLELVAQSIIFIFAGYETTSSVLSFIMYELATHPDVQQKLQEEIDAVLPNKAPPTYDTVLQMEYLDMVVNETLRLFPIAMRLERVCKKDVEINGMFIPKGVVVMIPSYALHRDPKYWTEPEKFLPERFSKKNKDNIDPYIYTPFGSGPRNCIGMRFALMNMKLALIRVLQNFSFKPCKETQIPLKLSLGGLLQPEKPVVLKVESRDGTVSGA
Method in brief: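 Enzyme and proluciferin substrate are mixed with test chemicals for 10 min, then NADPH regeneration system drives turnover for 1 h at room temperature. A detection reagent halts the reaction; luminescence after 20 min gives relative activity.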
Potency means the concentration at half of the fitted maximal effect.

Row | Structure (SMILES) | Potency
1 | Oc1c(I)cc(I)c2cccnc12 | inactive
2 | CCCCCCCCC(CCCCCC)C(=O)O (configuration not stated) | inactive
3 | O=c1[nH]c2ccc(Cl)cc2o1 | inactive
4 | C=CCc1ccccc1OCC(O)CNC(C)C (configuration not stated) | inactive
5 | Oc1ccc(Cl)c2cccnc12 | inactive
6 | NC1[C@H]2CN(c3nc4c(cc3F)c(=O)c(C(=O)O)cn4-c3ccc(F)cc3F)C[C@@H]12 (some centres not stated) | inactive
7 | CN1C(C(=O)Nc2ccccn2)=C(O)c2sccc2S1(=O)=O | inactive
8 | CC1CC(C)C(=O)C1=O (configuration not stated) | inactive
9 | CC(=O)c1cc2ccccc2s1 | inactive
10 | OCCOCC#CCOCCO | inactive
11 | c1ccc2c(c1)CCc1ccccc1N2 | inactive
12 | CC(=O)NC1(c2cccc(F)c2)CCN(CC[C@@]2(c3ccc(Cl)c(Cl)c3)CN(c3ccccc3)C(=O)CO2)CC1 | inactive
13 | CCCCC(CC)COP(=O)(O)O (configuration not stated) | inactive
14 | N#CCc1ccc(Cl)cc1Cl | inactive
15 | c1cc(N(CC2CO2)CC2CO2)ccc1Cc1ccc(N(CC2CO2)CC2CO2)cc1 (configuration not stated) | 12.6 µM (active)
16 | NCCNCCO | inactive
17 | CC(C)=CC(=O)C=C(C)C | inactive
18 | CC(C)=CCC/C(C)=C/CC/C(C)=C/CCC(=O)OC/C=C(\C)CCC=C(C)C | inactive
19 | O=[N+]([O-])c1ccc(O/N=C/c2cc(Br)c(O)c(Br)c2)c([N+](=O)[O-])c1 | inactive
20 | O=c1cc(-c2ccccc2)oc2ccc3ccccc3c12 | 17.8 µM (active)
21 | O=C(/C=C/c1ccccc1)OCCc1ccccc1 | inactive
22 | CC[C@]1(O)C[C@H]2CN(CCc3c([nH]c4ccccc34)[C@@](C(=O)OC)(c3cc4c(cc3OC)N(C=O)[C@H]3[C@@](O)(C(=O)OC)[C@H](OC(C)=O)[C@]5(CC)C=CCN6CC[C@]43[C@@H]65)C2)C1 | 12.3 µM (active)
23 | COc1ccc(OC(=O)N(CC(=O)O)Cc2ccc(OCCc3nc(-c4ccccc4)oc3C)cc2)cc1 | inactive
24 | CCC(OCCCOC)OC(C)=O (configuration not stated) | inactive
25 | CCCCCC#CC(=O)OC | inactive
26 | C[C@@H](O)[C@H]1C(=O)N2C(C(=O)O)=C([C@H]3CCCO3)S[C@H]12 | inactive
27 | C=C1C[C@@]23CC[C@H]4[C@@](C)(CCC[C@@]4(C)C(=O)O[C@@H]4O[C@H](CO)[C@@H](O)[C@H](O)[C@H]4O)[C@@H]2CC[C@]1(O[C@@H]1O[C@H](CO)[C@@H](O)[C@H](O[C@@H]2O[C@H](CO)[C@@H](O)[C@H](O)[C@H]2O)[C@H]1O[C@@H]1O[C@H](CO)[C@@H](O)[C@H](O)[C@H]1O)C3 | inactive
